Laboratory results: PubChem BioAssay (EPA / NIEHS)
Where “and” joins values, the source holds several entries; their conditions need not be identical. Equal entries are not always repeated. A structure can be active in one record and inactive in another. Calls of active or inactive are those of the source. How the source made its calls: active means hit-call score of the fitted dose curve at least 0.9, where 1 is the maximum; inactive means score below 0.9.

The compounds below were run on urokinase plasminogen activator (uPA), PLAU (gene 5328) (assay: BSK_KF3CT_uPA: BioMAP Diversity Plus: KF3CT Assay for urokinase plasminogen activator (uPA) Biomarker Activity (AID 2283075)). Settings: primary human keratinocytes with fibroblasts; actives raise or lower the signal.
Procedure: BSK_KF3CT is a cell-based, multiplexed-readout assay that uses keratinocytes and foreskin fibroblasts, a human skin primary cell co-culture, with measurements taken at 24 hours after chemical dosing in a 96-well plate.BSK_KF3CTA is an assay component measured in the BSK_KF3CT assay. It measures uPA antibody related to regulation of gene expression using ELISA technology.Data from the assay component BSK_KF3CTA was analyzed into 1 assay endpoint. This assay endpoint, BSK_KF3CTA, was analyzed with bidirectional fitting relative to DMSO as the negative control and baseline of activity. Using a type of binding reporter, gain or loss-of-signal activity can be used to understand changes in the signaling as they relate to the gene PLAU. Furthermore, this assay endpoint can be referred to as a primary readout, because this assay has produced multiple assay endpoints where this one serves a signaling function. To generalize the intended target to other relatable targets, this assay endpoint is annotated to the protease intended target family, where the subfamily is serine protease.
The levels of cell surface (or secreted, indicated by the prefix "s") biomarker endpoints were measured by ELISA. Overt cytotoxicity to cells in confluent adherent cultures (all systems other than the BT system) was assessed by measuring total protein levels using sulforhodamine B (SRB) staining in parallel cultures at the time of biomarker measurements, indicated as SRB endpoints. For proliferation assays for adherent cell types, individual cell types are cultured at sub-confluence and relative cell numbers quantified by SRB staining at time points optimized for each system (48 h: 3C and CASM3C systems; 72 h: BT and HDF3CGF systems; 96 h: SAg system). SRB was performed by staining cells with 0.1% SRB after fixation with 10% TCA and reading wells at 560 nm.Viability and proliferation of PBMC (T cells) was quantified by Alamar Blue reduction for the SAg and BT systems. For PBMC viability (referred to as PBMC Cytotoxicity within the assay endpoint names), cells were plated (75,000/well in a 96-well plate) and then chemical samples added for 1 h before addition of activators, SEB and TSST-1 (20 ng/mL final concentration each). Cells were incubated for 90 h. Then, Alamar Blue (20 uL/well) (Invitrogen, Cat DAL1100) was added for 6 h, and the plates were read with a fluorescence microplate reader at 546/580 nm (excitation/emission). For PBMC proliferation, cells were plated and activated as above but incubated for only 16 h prior to addition of Alamar Blue. Plates were read after 6 h.
`Oc1ccc(Cl)cc1Cl` was tested, and the outcome was “inactive”.
With `CCC(C)(c1ccc(O)cc1)c1ccc(O)cc1` the outcome was “inactive”.
`CO/C=C(/C(=O)OC)c1ccccc1COc1cccc(C(F)(F)F)n1` was tested, and the outcome was “inactive”.
For `CCCCCCCCCC[N+](C)(C)CCCCCCCCCC`, the AC50 was 5.24 µM (active).
`C[C@]12CCC(=O)C=C1CC[C@@H]1[C@@H]2CC[C@@]2(C)[C@H]1CC[C@]2(C)O` was tested, and the outcome was “inactive”.
For `ClC(Cl)=C(c1ccc(Cl)cc1)c1ccc(Cl)cc1`, the AC50 was 38.7 µM (active).
With `O=C(O)C(F)(F)C(F)(F)C(F)(F)C(F)(F)C(F)(F)C(F)(F)C(F)(F)C(F)(F)F` the outcome was “inactive”.
With `CCC(C)c1cc([N+](=O)[O-])cc([N+](=O)[O-])c1O` (stereo not given) the outcome was “inactive”.
In the case of `C=CC(N)=O`, the outcome was “inactive”.
`CCOC(=O)C(O)(c1ccc(Cl)cc1)c1ccc(Cl)cc1` was tested, and the outcome was “inactive”.
For `C=CC(=O)NCNC(=O)C=C`, the outcome was “inactive”.
For `CCSC(=O)N(CC)C1CCCCC1`, the outcome was “inactive”.
`CCCCCCOC(=O)c1ccccc1C(=O)OCCCCCC` was tested, and the outcome was “inactive”.
In the case of `Cc1ccccc1O`, the outcome was “inactive”.
With `Oc1c(Cl)c(Cl)c(Cl)c(Cl)c1Cl` the outcome was “inactive” and the AC50 was 27.4 µM (active).
In the case of `Cc1ccccc1[N+](=O)[O-]`, the outcome was “inactive”.
In the case of `c1cc2ccc3cccc4ccc(c1)c2c34`, the outcome was “inactive”.
`Cc1ccccc1CO[C@@H]1C[C@@]2(C(C)C)CC[C@]1(C)O2` was tested, and the outcome was “inactive”.
In the case of `Clc1ccc(Cl)cc1`, the outcome was “inactive”.
For `CC(C)(c1ccccc1)c1ccc(O)cc1`, the AC50 was 31.5 µM (active).
`CCCCCCCCOC(=O)c1ccccc1C(=O)OCCCCCCCC` was tested, and the outcome was “inactive”.
`ClC1=C(Cl)[C@]2(Cl)[C@@H]3[C@@H]4C[C@@H]([C@H]5O[C@@H]45)[C@@H]3[C@@]1(Cl)C2(Cl)Cl` was tested, and the outcome was “inactive”.
For `CN(C)CCO`, the outcome was “inactive”.
In the case of `CCOP(=S)(OCC)SCSC(C)(C)C`, the outcome was “inactive”.
`Clc1ccc(C(c2ccccc2Cl)C(Cl)(Cl)Cl)cc1` (stereo not given) was tested, and the AC50 was 21.6 µM (active).
With `CN(C)c1nc(=O)n(C2CCCCC2)c(=O)n1C` the outcome was “inactive”.
In the case of `CC(C)C(=O)OCC(C)(C)C(OC(=O)C(C)C)C(C)C` (stereo not given), the outcome was “inactive”.
With `C1CC2OC2CC1C1CO1` (stereo not given) the outcome was “inactive”.
In the case of `Cc1cc(O)ccc1Cl`, the outcome was “inactive”.
`O=NN(c1ccccc1)c1ccccc1` was tested, and the outcome was “inactive”.
With `O=C(NC(=O)c1cc(F)c(F)cc1Cl)Nc1cc(F)ccc1N1CCC(C(=O)O)CC1` the outcome was “inactive”.
`NS(=O)(=O)C(F)(F)C(F)(F)C(F)(F)C(F)(F)C(F)(F)C(F)(F)C(F)(F)C(F)(F)F` was tested, and the AC50 was 13.5 µM (active) and 20.9 µM (active) and 21.5 µM (active).
In the case of `CCC(=O)O[C@H]1CC[C@H]2[C@@H]3CCC4=CC(=O)CC[C@]4(C)[C@H]3CC[C@]12C`, the AC50 was 32.5 µM (active).
In the case of `CCC(C)(CC)c1cc(NC(=O)c2c(OC)cccc2OC)on1`, the outcome was “inactive”.
With `Cc1cc2c3c(c1)C(c1ccccc1)=N[C@@H](NC(=O)c1ccncc1)C(=O)N3CC2` the outcome was “inactive”.
For `C[C@]12CCC(=O)C=C1CC[C@@H]1[C@@H]2CC[C@]2(C)C(=O)CC[C@@H]12`, the outcome was “inactive”.
With `Clc1ccc(C(Cl)(Cl)Cl)cc1` the outcome was “inactive”.
In the case of `CC(c1ccc(O)cc1)(c1ccc(O)cc1)c1ccc(O)cc1`, the AC50 was 20 µM (active).
With `ClC1=C(Cl)[C@]2(Cl)[C@@H]3[C@H]4C[C@H]([C@@H]5O[C@H]45)[C@@H]3[C@@]1(Cl)C2(Cl)Cl` the outcome was “inactive”.
